This assay is described as follows: Quantitative high throughput screen to test cell viability of anti-malarial compounds targeting the delayed death phenotype. The source says: The biochemical processes that make this organelle essential for erythrocytic stage parasites are not well understood. However, antibiotics, such as azithromycin and tetracycline, which target the apicoplast translational machinery, have a potent antimalarial effect. […] We have developed a cell-based assay that measures parasite growth based on the expression of an integrated copy of a firefly luciferase reporter. To detect small molecules that cause this 'delayed death' phenotype, erythrocytes infected with the luciferase-expressing parasites were incubated with compounds for either one or two generations, corresponding to 48 and 96 hours, respectively. Compounds that inhibit parasite growth in the second generation, but not the first, should be enriched in antimalarials that target the apicoplast. Growth inhibition is detected by a decrease in luciferase activity. The goal of this counterscreen is to measure the cytoxoxicity (against HepG2 cell line) of a set of anti-malarial compounds that target the delayed death pheonotype as identified by the qHTS assay that inhibit the development of the apicoplast in the malarial parasite Plasmodium falciparum. NIH Molecular Libraries Probe Production Network [MLPCN] […]
Cells were plated at a density of 2000 cells/well/5uL in 1536 well white tissue culture plate with culture medium. […] Luminescence was measured using ViewLux (1 second, slow, 2X).

Records with an inconclusive call do not appear. Active and inactive are the calls of the source. Calls come from the whole dose curve; as a rule, active = well fitted curve in the direction sought with a large enough effect; inconclusive = small, poorly fitted or top-dose-only effect, or effect the other way, or another doubt; inactive = no such curve, though single readings can be large or run the other way.

As to `C[C@@H]1CN([C@@H](C)CO)C(=O)c2cc(NC(=O)Nc3ccccc3)ccc2O[C@@H](C)CCCCO[C@H]1CN(C)C(=O)Oc1ccccc1`, the compound was called inactive.

Values taken from PubChem BioAssay AID504602 (National Center for Advancing Translational Sciences (NCATS), 2011).
